Molecules are shown by their SMILES. Inconclusive results are not listed. A number with no mark means an inactive call. The source made the active and inactive calls. Calls come from the whole dose curve.
% is set by controls: 0 for no effect and ±100 for the full control effect; potency is the fitted concentration of half-maximal effect.

The nature of this assay: Natriuretic polypeptide receptor (hNpr1) antagonism - Pilot counterscreen GloSensor control cell line (AID 1347045). The settings on record: HEK293 cGMP GloSensor cells, SNP-stimulated luminescence, 20 min; series mostly up to 38.3 µM; activity change, negative = inhibition: at the top concentration. A digest of the protocol: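 The SNP-driven cGMP luminescence signal (50 uM, 20 min, room temperature) was measured in GloSensor HEK293 control cells. Compounds were tested as a LOPAC titration series and preincubated for 30-50 min.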
On the technique in general: A counterscreen serves to expose hits that act by an unwanted route or on another target.
Regarding `CCN(CC)CCOCCOC(=O)C1(c2ccccc2)CCCC1`, the “activity change, negative = inhibition” value was 3.98%. Same read-out and setting: the same measure for `CN(C)C/C=C(/c1ccc(Br)cc1)c1cccnc1`: -5.5%. Still for that read-out and setting: for `NC(N)=NC(=O)Cc1c(Cl)cccc1Cl` the value was 5.68%; for `C[N+](C)(C)CCCCCCCCCC[N+](C)(C)C`, 1.2%; for `COc1ccc2c(c1OC)C(=O)O[C@@H]2[C@H]1c2c(cc3c(c2OC)OCO3)CCN1C`, 1.5%. With `COC(=O)C1=C(C)NC(C)=C(C(=O)OCCN(C)Cc2ccccc2)C1c1cccc([N+](=O)[O-])c1` (centres undefined), the Potency was 16.5 µM (active). As to `CC[N+](C)(C)c1cccc(O)c1`, the “activity change, negative = inhibition” value is 11.6%. Same read-out and setting: for `CN(C)CC[C@@H](c1ccc(Br)cc1)c1ccccn1` the value was -4.38%; for `CN(C)CCN(Cc1cccs1)c1ccccn1`, 6.5%; for `COCCc1ccc(OCC(O)CNC(C)C)cc1` (centres undefined), 19.4%. `CC(C)COCC(CN(Cc1ccccc1)c1ccccc1)N1CCCC1` (centres undefined): the “activity change, negative = inhibition” value was -0.545%.

`CCOC(=O)C1=C(C)NC(C)=C(C(=O)OC)C1c1cccc([N+](=O)[O-])c1` (centres undefined): the “activity change, negative = inhibition” value is -20.7%.

Consider `C#CCN(C)CCCOc1ccc(Cl)cc1Cl`, for which the “activity change, negative = inhibition” value is 3.24%. Same read-out and setting: the same measure for `COc1cc(C(=O)OCCCN2CCCN(CCCOC(=O)c3cc(OC)c(OC)c(OC)c3)CC2)cc(OC)c1OC`: 0.659%; for `CC1=NS(=O)(=O)c2cc(Cl)ccc2N1`: 0.0717%.

Take `Cc1nc2ccccn2c(=O)c1CCN1CCC(C(=O)c2ccc(F)cc2)CC1`: the “activity change, negative = inhibition” value was 0.086%. Still for that read-out and setting: for `OCCN1CCN(CCCN2c3ccccc3C=Cc3ccccc32)CC1` the value was -1.38%; for `C[C@]12CCC(=O)C=C1CC[C@@H]1[C@@H]2CC[C@@]2(C)[C@H]1CC[C@]2(O)C(=O)CO`, -0.933%. The same measure, in the same setting: the same measure for `Cc1ccc(/C(=C\CN2CCCC2)c2ccccn2)cc1`: 9.11%.
